# FMDV inh: High Throughput Screening for Foot and Mouth Disease Virus Antivirals. FMDV antiviral cell-based qHTS. Potency, µM (series often up to 57.9 µM), for inactives: at the highest dose activity change, negative = inhibition, hits mostly inhibitors. hit rate 1.2% among 410,000. AID 1159524, 2015; calls by dose curve; tested in HEK293T cells; note: read-out not given here; potency is the fitted concentration of half-maximal effect; % is set by controls: 0 for no effect and ±100 for the full control effect; nearly all actives have a fitted effect of over 45% in size
# Marburg entry inh: qHTS for inhibitors of binding or entry into cells for Marburg Virus; hit rate 1.8% among 300,000; Marburg virus pseudotyped entry inhibition, cell reporter; AID 540276, 2011; Potency, µM (top dose mostly 37.8 µM), for the others: at the highest dose activity change, negative = inhibition, usual class: inhibitors; calls by dose curve; tested in HEK293 cells; note: potency is the fitted concentration of half-maximal effect; % is set by controls: 0 for no effect and ±100 for the full control effect
# LASV entry inh: qHTS for Inhibitors of binding or entry into cells for Lassa Virus. Lassa virus pseudotype entry inhibition, cell reporter. Potency, µM (series often up to 37.9 µM), inactives show top-dose activity change, negative = inhibition, usual class: inhibitors. hit rate 1.2% among 300,000. AID 540256, 2011; calls by dose curve; tested in HEK293 cells; note: potency is the fitted concentration of half-maximal effect; % is set by controls: 0 for no effect and ±100 for the full control effect; nearly all actives have a fitted effect of over 50% in size
# SARS PLpro yeast: qHTS of Yeast-based Assay for SARS-CoV PLP | S. cerevisiae expressing SARS-CoV PLpro, growth rescue | Potency, µM (titrated, usually from 32.9 µM), inactives show top-dose activity, positive = growth rescue, hits mostly activators | hit rate 0.19% among 330,000; calls by dose curve; note: potency is the fitted concentration of half-maximal effect; 0% is about no effect; nearly all actives have a fitted effect of over 55% in size
# HCMV antiviral: qHTS Assay for inhibitors of the human cytomegalovirus (HCMV). AID 1259415, 2018. HFF cells, HCMV-luciferase reporter, 72 h; hits give low values. activity change, negative = inhibition, % at 57.5 µM. hit rate 4.5% among 410,000; in the data active = activity change below about -60%; inconclusive = no clear call, values can overlap the other calls; inactive = above about -39%; note: % is set by controls: 0 for no effect and ±100 for the full control effect
#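 HFF cells seeded 16 h at 37C, treated with compounds, infected with luciferase-reporter HCMV at MOI 1 PFU/cell; luciferase read at 72 h post infection, normalized to buffer-only and Salinomycin controls.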
# HCV inhibitor: qHTS Assay for Inhibitors of Hepatitis C Virus (HCV); Huh7.5.1 HCVcc-Cre infection, luciferase reporter, 44 h; Potency, µM (series often up to 41.8 µM), inactives show top-dose activity change, negative = inhibition, hits mostly inhibitors; hit rate 3.4% among 340,000; active = well fitted inhibition curve with a large enough effect; inconclusive = small, poorly fitted or top-dose-only effect, or another doubt; inactive = no such curve, though single readings can be large or run the other way; note: potency is the fitted concentration of half-maximal effect; % is set by controls: 0 for no effect and ±100 for the full control effect
#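 Whole-lifecycle infectious HCVcc-Cre system; cells 1,000/well, compound then virus (~0.5 moi) added 4 h after plating, 44 h culture. Luciferase read 15 sec following 15 min substrate incubation, room temp.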
# Active calls of the source: *; u = inconclusive; x = no result shown; ! = not active in a repeat; [ ] = dose if it differs, or a comment. Hits are enriched below; roughly 8% of the tested compounds scored in any of these assays.
SMILES,FMDV inh,Marburg entry inh,LASV entry inh,SARS PLpro yeast,HCMV antiviral,HCV inhibitor
O=C(O)CCCN1C(=O)/C(=C/c2ccncc2)SC1=S,-25%,u,u,-2%,-61*,u
CC(C)c1ccc(CNC(=O)c2ccc(N3CCCC3)c(NC(=O)NCc3ccc(F)cc3)c2)cc1,-23%,x,u,x,-20,x
O=S(=O)(Nc1nc(-c2ccccc2)cs1)c1cc(Cl)ccc1Cl,13%,16%,3%,-11%,1,-2%
CC(C)c1cc(C(=O)N2CCCC(N3CCN(c4ccc(F)cc4)CC3)C2)n(C)n1 (stereo not given),u,x,x,0%,-64*,u
c1csc(-c2csc3nc(CN4CCOCC4)nc(NCc4ccc5c(c4)OCO5)c23)c1,u,18µM*,-13%,-1%,-23,u
COc1cc(-c2nnc(SCC(=O)N(Cc3ccccc3)C(C)(C)C)o2)cc(OC)c1OC,x,u,-20%,-10%,-9,u
Cc1nn(CC(=O)N2CCN(c3cccc(C(F)(F)F)c3)CC2)c(=O)c2cccn12,-21%,u,-2%[46.1 µM],-1%,-67*!,-28%
Cc1cc(C)c(OCC(=O)NCC2COc3ccccc3O2)c(C)c1 (stereo not given),-5%,3.5µM*,-2%,6%,70,1%
O=C(COc1ccc(Br)cc1Br)NC(=O)NC1CCCC1,29%,u,-9%,0%,59,10%
Cc1ccc(N(CCCCN2C(=O)c3ccccc3C2=O)C(=O)c2ccc(Cl)s2)cc1,0%,1%,u,7%,-62*,u
Cc1cccc(C)c1-n1nnnc1C(=O)c1cccnc1,x,x,x,x,22,x
COc1ccccc1CNc1ccc(N2CCCCC2)cc1,x,5.2µM*,u,-15%,x,31%
COC1=C[C@H](C(=O)NCc2ccc(Br)cc2)[C@H](C)[C@@H](c2ccccc2)CC1=O,x,-6%[14.2 µM],x,x,x,x
Cc1ccc(C(=O)N/N=C/c2ccc([N+](=O)[O-])s2)cc1,2.8µM*,11µM*,u,-11%,-24,2.8µM*
COc1cc(CNc2ccc3[nH]c(=O)[nH]c3c2)cc(Br)c1OCC(=O)NC(C)(C)C,u,-24%,-1%,2%,-71*,u
Cn1nnnc1SCCNCc1ccc(OCc2ccccc2Cl)cc1,0%,u,-3%[46.1 µM],x,-105*,x
COc1ccc(NC(=S)c2ccc3ccccc3n2)cc1,67%,x,x,-8%,x,5%
Oc1ccc(-c2cn3cc(C(F)(F)F)ccc3n2)cc1,-27%,5.8µM*,2µM*,-17%,-27,-3%
Cc1ccc2nc(Cl)c(-c3ccccc3)cc2c1,29%,-2%[46.1 µM],u,x,17,-27%
COc1ccc2nc(C)cc(Nc3ccc(C)cc3)c2c1,-16%,u,u,-3%,-23,u
O=C1/C(=C/c2ccncc2)CCC/C1=C\c1ccncc1,14µM*,x,x,-34%,-100*,6.3µM*
O=C(NC1CC1)c1ccc2c(c1)ncn2C1CCCC1,61%,11%,21%,6%,-8,3%
CC(Oc1ccc(Br)cc1)C(=O)Nc1nc(-c2ccccn2)cs1 (stereo not given),40µM*,u,u,-2%,-88*,11µM*
CCCCCOc1ccc(Cn2c(=O)oc3ccc(C)cc32)cc1OC,-23%,u,-11%[46.1 µM],x,9,x
Cc1ccccc1OCCNc1cc(N2CCCCC2)ccc1[N+](=O)[O-],-8%,-2%[46.1 µM],-17%,-3%,-28,14µM*
SMILES,FMDV inh,Marburg entry inh,LASV entry inh,SARS PLpro yeast,HCMV antiviral,HCV inhibitor
CCN(CC)C(=O)CSc1nc2ccc(NC(=O)CSc3nnc(COc4ccccc4C)n3C)cc2s1,22µM*,-22%,u,4%,-20,10µM*
Cc1ccc(S(=O)(=O)N2C[C@H]3[C@H]4C(=O)N(c5ccccc5)C(=O)[C@H]4C[C@H](OC(=O)NCc4ccccc4F)[C@@]3(O)C2)cc1,u,x,x,x,14,x
CCC(=O)N1CCc2cc(Br)cc(S(=O)(=O)CCC(=O)NCCc3ccc(Cl)cc3)c21,-6%,27%[46.1 µM],u,x,-21,x
CC(C)(C)OC(=O)N(CCc1ccccc1)Cc1ccccc1OCc1ccc(NC(=O)C2CCC2)cc1,-19%,x,x,x,u,0.56µM*
CCOC(=O)C1=NN(c2ccc(C)cc2)C2(S1)SC(C(C)=O)=C(C)N2c1ccccc1 (stereo not given),-24%,u,u,-2%,-30,14µM*
Cc1ccc2nc(C)c(C(=O)NN=C3CCCCCC3)n2c1,-20%,x,x,9%,12,13%
Cc1ccc(N2CCN(C(=O)c3cc4cc5ccc(C)cc5nc4s3)CC2C)cc1 (stereo not given),43%,17%[46.1 µM],11%[46.1 µM],x,1,x
CCCc1oc2ccc(NS(=O)(=O)c3ccc(OC)cc3)cc2c1C(=O)OCC,23%,x,1µM*,x,-83*,x
CCOc1ccc(NC(=O)Cn2cc(C(=O)c3ccccc3)c(=O)c3cc4c(cc32)OCCO4)cc1,u,u,-10%[46.1 µM],x,-104*,x
CC(C)CCCCCCCCc1cccc(O)c1C(=O)O,x,x,x,x,8,x
Cc1ccc(C)c(CN2C(=O)c3ccccc3S(=O)c3ccc(C(=O)N4CCN(c5cccc(Cl)c5)CC4)cc32)c1 (stereo not given),u,u,u,x,-32,x
CCOC(=O)c1ccc(N2C(=O)c3n[nH]c(-c4cccs4)c3C2c2ccc(Cl)cc2Cl)cc1 (stereo not given),u,u,u,x,-107*,x
CN1CCN(Cc2cc(COCc3ccccc3)c3cccnc3c2O)CC1,-19%,6.3µM*,u,4%,u,3.2µM*
CS(=O)(=O)c1ccc(Cl)c(NC(=O)CNC(=O)c2ccc3c(c2)OCO3)c1,9%,0%[46.1 µM],-27%[46.1 µM],4%,-61*,7%
COC(=O)/C(=C\c1ccc(O)cc1)c1nc2ccccc2[nH]1,46%,x,x,-7%,29,-9%
C=CCSc1nc(-c2ccc(OC)cc2)c(C#N)c(=O)n1CC=C,u,u,u,0%,u,u
Cc1ccccc1-n1nnnc1SCc1csc(-c2ccccc2)n1,-29%,u,13µM*,-2%,54,u
Cc1ccc(NS(=O)(=O)c2ccc3c(c2)oc(=O)n3C)cc1F,1%,x,x,1%,u,-3%
CCN1CC2=C(OC(N)=C(C#N)C2c2cccs2)/C(=C\c2cccs2)C1 (stereo not given),x,u,-45%,11%,-30,14µM*
Cc1oc(C(C)(C)C)cc1C(=O)N1CCN(c2ncccc2C(F)(F)F)CC1,-23%,-2%,-23%,1%,-23,-2%
